Source: PubChem BioAssay AID1159580 (chemical genetic matrix, 2015)
Hit rate of the full screen: of about 5,500 compounds, about 2,000 (36%) were called active. About 18% were inconclusive and are not listed. No stated cut-off is given here; in the data, active means normalized growth mostly below about 0.91 (no sharp cut-off); inconclusive means no clear call, values can overlap the other calls; inactive means mostly above about 0.92. The list shows a part of the results.

Experiment: chemical genetic growth profiling, strain panel (AID 1159580);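 further: tested at 20 µM; growth read once vehicle control cultures reached saturation at 30 °C; 1 = growth at the plate median or of vehicle wells; lower values mean less growth of the strain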
Details: growth OD
[1] = S. cerevisiae deletion strains, locus YJR075W, strain HOC1, active compounds read low
[2] = S. cerevisiae deletion strains, locus YMR307W, strain GAS1, active compounds read low
[3] = S. cerevisiae deletion strains, locus YDL101C, strain DUN1, active compounds read low
[4] = S. cerevisiae deletion strains, locus YHR030C, strain SLT2, active compounds read low
[5] = S. cerevisiae deletion strains, locus YJL095W, strain BCK1, active compounds read low
[6] = S. cerevisiae deletion strains, locus YOR061W, strain CKA2, active compounds read low

Measured: normalized growth

O=[N+]([O-])c1ccc(CSc2ncnc3c2ncn3[C@@H]2O[C@H](CO)[C@H](O)C2O)cc1 (stereo partly drawn)
inactive: S. cerevisiae deletion strains, locus YAL013W, strain DEP1, active compounds read low 1.01 | S. cerevisiae deletion strains, locus YAL040C, strain CLN3, active compounds read low 1.01 | S. cerevisiae deletion strains, locus YCL061C, strain MRC1 (second series), active compounds read low 1.01 | S. cerevisiae deletion strains, locus YDR363W, strain ESC2, active compounds read low 1.01 | S. cerevisiae deletion strains, locus YER002W, strain NOP16, active compounds read low 0.997 | [1] 1.01 | [2] 0.996 | S. cerevisiae deletion strains, locus YNL175C, strain NOP13, active compounds read low 1.01 | S. cerevisiae deletion strains, locus YNL197C, strain WHI3, active compounds read low 1.01 | S. cerevisiae deletion strains, locus YNL224C, strain SQS1, active compounds read low 1 | S. cerevisiae deletion strains, locus YNL322C, strain KRE1, active compounds read low 1.01 | S. cerevisiae deletion strains, locus YOR083W, strain WHI5 (second series), active compounds read low 0.992 | S. cerevisiae deletion strains, locus YPL055C, strain LGE1, active compounds read low 1.01 | S. cerevisiae deletion strains, locus YPL241C, strain CIN2, active compounds read low 1.01

CC1(C)C(O)CC(O)C2(C)C1CC(=O)C1(C)C2CCC2(C)C(C(=O)O)OC(=O)C3OC321 (stereo not drawn)
inactive: S. cerevisiae deletion strains, locus YBR021W, strain FUR4, active compounds read low 1.01 | S. cerevisiae deletion strains, locus YBR229C, strain ROT2, active compounds read low 1.01 | S. cerevisiae deletion strains, locus YCL029C, strain bik1, active compounds read low 0.996 | S. cerevisiae deletion strains, locus YDL035C, strain GPR1, active compounds read low 1.01 | S. cerevisiae deletion strains, locus YDL074C, strain BRE1, active compounds read low 1 | [3] 1.01 | S. cerevisiae deletion strains, locus YDL185W, strain tfp1, active compounds read low 0.984 | S. cerevisiae deletion strains, locus YDL192W, strain arf1, active compounds read low 1 | S. cerevisiae deletion strains, locus YDR101C, strain arx1, active compounds read low 1 | S. cerevisiae deletion strains, locus YDR150W, strain NUM1, active compounds read low 1.02 | S. cerevisiae deletion strains, locus YDR162C, strain NBP2, active compounds read low 1.03 | S. cerevisiae deletion strains, locus YDR318W, strain mcm21, active compounds read low 1 | S. cerevisiae deletion strains, locus YDR388W, active compounds read low 1 | S. cerevisiae deletion strains, locus YDR502C, strain sam2, active compounds read low 1.02 | S. cerevisiae deletion strains, locus YEL061C, strain CIN8, active compounds read low 1 | S. cerevisiae deletion strains, locus YER110C, active compounds read low 0.995 | S. cerevisiae deletion strains, locus YER155C, strain BEM2, active compounds read low 1.01 | S. cerevisiae deletion strains, locus YER167W, strain BCK2, active compounds read low 1.01 | S. cerevisiae deletion strains, locus YGL078C, strain dbp3, active compounds read low 0.996 | S. cerevisiae deletion strains, locus YGL086W, strain mad1, active compounds read low 1.01 | S. cerevisiae deletion strains, locus YGL248W, strain PDE1, active compounds read low 1.01 | S. cerevisiae deletion strains, locus YGR135W, strain pre9, active compounds read low 1.01 | S. cerevisiae deletion strains, locus YGR229C, strain SMI1, active compounds read low 1.01 | S. cerevisiae deletion strains, locus YGR252W, strain gcn5, active compounds read low 0.974 | [4] 1.01 | S. cerevisiae deletion strains, locus YHR079C, strain IRE1 (second series), active compounds read low 0.994 | S. cerevisiae deletion strains, locus YHR094C, strain hxt1, active compounds read low 1.01 | S. cerevisiae deletion strains, locus YHR129C, strain ARP1, active compounds read low 1.01 | S. cerevisiae deletion strains, locus YHR200W, strain rpn10, active compounds read low 1 | S. cerevisiae deletion strains, locus YIL066C, strain RNR3, active compounds read low 1.02 | S. cerevisiae deletion strains, locus YIL073C, strain SPO22, active compounds read low 1.03 | S. cerevisiae deletion strains, locus YIL125W, strain kgd1, active compounds read low 0.994 | S. cerevisiae deletion strains, locus YIR030C, strain dcg1, active compounds read low 0.999 | [5] 1.02 | S. cerevisiae deletion strains, locus YJL134W, strain LCB3, active compounds read low 1.01 | S. cerevisiae deletion strains, locus YJL168C, strain set2, active compounds read low 0.985 | S. cerevisiae deletion strains, locus YJL187C, strain SWE1 (second series), active compounds read low 1.01 | S. cerevisiae deletion strains, locus YJR043C, strain POL32, active compounds read low 1.02 | [1] 1.01 | S. cerevisiae deletion strains, locus YKL009W, strain mrt4, active compounds read low 0.986 | S. cerevisiae deletion strains, locus YKL068W, active compounds read low 1 | S. cerevisiae deletion strains, locus YKL085W, strain MDH1 (second series), active compounds read low 1 | S. cerevisiae deletion strains, locus YKL085W, strain MDH1, active compounds read low 1 | S. cerevisiae deletion strains, locus YKR001C, strain vps1, active compounds read low 0.99 | S. cerevisiae deletion strains, locus YLR039C, strain RIC1, active compounds read low 1.03 | S. cerevisiae deletion strains, locus YLR058C, strain SHM2, active compounds read low 1.01 | S. cerevisiae deletion strains, locus YLR102C, strain apc9, active compounds read low 0.998 | S. cerevisiae deletion strains, locus YLR262C, strain YPT6, active compounds read low 1 | S. cerevisiae deletion strains, locus YLR268W, strain sec22, active compounds read low 1.01 | S. cerevisiae deletion strains, locus YLR330W, strain CHS5, active compounds read low 1.01 | S. cerevisiae deletion strains, locus YLR342W, strain FKS1 (second series), active compounds read low 1 | S. cerevisiae deletion strains, locus YLR371W, strain rom2, active compounds read low 1.01 | S. cerevisiae deletion strains, locus YLR418C, strain cdc73, active compounds read low 1 | S. cerevisiae deletion strains, locus YML016C, strain PPZ1, active compounds read low 1.01 | S. cerevisiae deletion strains, locus YML032C, strain rad52, active compounds read low 1.01 | S. cerevisiae deletion strains, locus YML124C, strain tub3, active compounds read low 1 | S. cerevisiae deletion strains, locus YMR078C, strain ctf18, active compounds read low 0.984 | S. cerevisiae deletion strains, locus YMR223W, strain ubp8, active compounds read low 1.01 | S. cerevisiae deletion strains, locus YMR263W, strain SAP30, active compounds read low 1.01 | [2] 0.99 | S. cerevisiae deletion strains, locus YNL067W, strain RPL9B, active compounds read low 1.02 | S. cerevisiae deletion strains, locus YNL128W, strain TEP1, active compounds read low 1.02 | S. cerevisiae deletion strains, locus YNL153C, strain GIM3, active compounds read low 1.01 | S. cerevisiae deletion strains, locus YNL233W, strain BNI4, active compounds read low 1 | S. cerevisiae deletion strains, locus YNL250W, strain rad50, active compounds read low 0.999 | S. cerevisiae deletion strains, locus YNL271C, strain bni1, active compounds read low 0.993 | S. cerevisiae deletion strains, locus YNL298W, strain CLA4, active compounds read low 1.01 | S. cerevisiae deletion strains, locus YNL307C, strain MCK1, active compounds read low 1 | S. cerevisiae deletion strains, locus YNR052C, strain pop2, active compounds read low 0.994 | S. cerevisiae deletion strains, locus YOL012C, strain htz1 0.868 | S. cerevisiae deletion strains, locus YOL147C, strain pex11, active compounds read low 0.993 | [6] 1.01 | S. cerevisiae deletion strains, locus YOR069W, strain VPS5, active compounds read low 1.01 | S. cerevisiae deletion strains, locus YOR136W, strain idh2, active compounds read low 0.997 | S. cerevisiae deletion strains, locus YOR144C, strain elg1, active compounds read low 0.992 | S. cerevisiae deletion strains, locus YOR184W, strain ser1, active compounds read low 1.03 | S. cerevisiae deletion strains, locus YOR316C, strain cot1, active compounds read low 0.995 | S. cerevisiae deletion strains, locus YPR119W, strain clb2, active compounds read low 0.989 | S. cerevisiae deletion strains, locus YPR141C, strain kar3, active compounds read low 0.999 | S. cerevisiae deletion strains, locus YPR163C, strain tif3, active compounds read low 1.01 | S. cerevisiae deletion strains, locus YPR167C, strain met16, active compounds read low 0.997 | S. cerevisiae deletion strains, strain wtn01, active compounds read low 0.981 | S. cerevisiae strains, strain wild type, active compounds read low 1.01

CC(C)c1ccc(N2C=Nc3ccc(C(C)C)cc3C2)cc1
inactive: S. cerevisiae deletion strains, locus YAR019C, strain CDC15, active compounds read low 0.998 | S. cerevisiae deletion strains, locus YBL105C, strain PKC1, active compounds read low 0.995 | S. cerevisiae deletion strains, locus YBR135W, strain CKS1, active compounds read low 0.997 | S. cerevisiae deletion strains, locus YBR136W, strain MEC1, active compounds read low 0.995 | S. cerevisiae deletion strains, locus YBR160W, strain CDC28, active compounds read low 1 | S. cerevisiae deletion strains, locus YDL017W, strain CDC7, active compounds read low 1 | S. cerevisiae deletion strains, locus YDL028C, strain MPS1, active compounds read low 1.01 | [3] 1 | S. cerevisiae deletion strains, locus YDL108W, strain KIN28, active compounds read low 0.993 | S. cerevisiae deletion strains, locus YDL132W, strain cdc53, active compounds read low 0.995 | S. cerevisiae deletion strains, locus YDL214C, strain PRR2, active compounds read low 0.971 | S. cerevisiae deletion strains, locus YDR052C, strain DBF4, active compounds read low 1 | S. cerevisiae deletion strains, locus YDR054C, strain cdc34, active compounds read low 0.992 | S. cerevisiae deletion strains, locus YDR226W, strain ADK1, active compounds read low 0.984 | S. cerevisiae deletion strains, locus YDR477W, strain SNF1, active compounds read low 0.97 | S. cerevisiae deletion strains, locus YER123W, strain YCK3, active compounds read low 0.934 | S. cerevisiae deletion strains, locus YER133W, strain GLC7, active compounds read low 0.968 | S. cerevisiae deletion strains, locus YFL009W, strain cdc4, active compounds read low 1 | S. cerevisiae deletion strains, locus YFL029C, strain CAK1, active compounds read low 1 | S. cerevisiae deletion strains, locus YFR003C, strain YPI1, active compounds read low 1 | S. cerevisiae deletion strains, locus YFR019W, strain FAB1, active compounds read low 0.942 | S. cerevisiae deletion strains, locus YFR028C, strain CDC14, active compounds read low 0.987 | S. cerevisiae deletion strains, locus YGR040W, strain KSS1, active compounds read low 0.973 | S. cerevisiae deletion strains, locus YGR052W, strain FMP48, active compounds read low 1.09 | S. cerevisiae deletion strains, locus YGR092W, strain DBF2, active compounds read low 1.01 | [4] 0.898 | S. cerevisiae deletion strains, locus YHR079C, strain IRE1, active compounds read low 0.988 | S. cerevisiae deletion strains, locus YHR082C, strain KSP1, active compounds read low 1.04 | S. cerevisiae deletion strains, locus YHR205W, strain SCH9, active compounds read low 0.975 | S. cerevisiae deletion strains, locus YIL147C, strain SLN1, active compounds read low 1 | [5] 0.953 | S. cerevisiae deletion strains, locus YJL128C, strain PBS2, active compounds read low 0.982 | S. cerevisiae deletion strains, locus YJL157C, strain FAR1, active compounds read low 0.995 | S. cerevisiae deletion strains, locus YJR016C, strain ILV3, active compounds read low 1 | S. cerevisiae deletion strains, locus YJR066W, strain TOR1 (second series), active compounds read low 0.972 | S. cerevisiae deletion strains, locus YJR066W, strain TOR1, active compounds read low 1 | S. cerevisiae deletion strains, locus YKL048C, strain ELM1, active compounds read low 0.995 | S. cerevisiae deletion strains, locus YKL067W, strain YNK1, active compounds read low 0.963 | S. cerevisiae deletion strains, locus YKL101W, strain HSL1, active compounds read low 0.978 | S. cerevisiae deletion strains, locus YKL193C, strain SDS22, active compounds read low 0.997 | S. cerevisiae deletion strains, locus YKL203C, strain TOR2, active compounds read low 1.02 | S. cerevisiae deletion strains, locus YLR113W, strain HOG1, active compounds read low 0.97 | S. cerevisiae deletion strains, locus YLR133W, strain CKI1, active compounds read low 0.98 | S. cerevisiae deletion strains, locus YLR403W, strain SFP1, active compounds read low 0.988 | S. cerevisiae deletion strains, locus YML070W, strain DAK1, active compounds read low 0.96 | S. cerevisiae deletion strains, locus YMR001C, strain CDC5, active compounds read low 1 | S. cerevisiae deletion strains, locus YMR205C, strain PFK2 (second series), active compounds read low 0.972 | S. cerevisiae deletion strains, locus YMR277W, strain FCP1, active compounds read low 0.989 | S. cerevisiae deletion strains, locus YNL006W, strain LST8, active compounds read low 1.01 | S. cerevisiae deletion strains, locus YNL020C, strain ARK1, active compounds read low 0.987 | S. cerevisiae deletion strains, locus YNL161W, strain CBK1, active compounds read low 1 | S. cerevisiae deletion strains, locus YNL183C, strain NPR1, active compounds read low 0.968 | S. cerevisiae deletion strains, locus YNL207W, strain RIO2, active compounds read low 1.01 | S. cerevisiae deletion strains, locus YNL222W, strain SSU72, active compounds read low 1 | S. cerevisiae deletion strains, locus YNL307C, strain MCK1 (second series), active compounds read low 0.957 | S. cerevisiae deletion strains, locus YOL078W, strain AVO1, active compounds read low 1 | S. cerevisiae deletion strains, locus YOL136C, strain PFK27, active compounds read low 0.964 | [6] 0.999 | S. cerevisiae deletion strains, locus YOR119C, strain RIO1, active compounds read low 1.08 | S. cerevisiae deletion strains, locus YOR231W, strain MKK1, active compounds read low 0.99 | S. cerevisiae deletion strains, locus YOR329C, strain SCD5, active compounds read low 0.998 | S. cerevisiae deletion strains, locus YPL031C, strain PHO85, active compounds read low 0.973 | S. cerevisiae deletion strains, locus YPL153C, strain RAD53, active compounds read low 0.983 | S. cerevisiae deletion strains, locus YPL204W, strain HRR25, active compounds read low 0.949 | S. cerevisiae deletion strains, locus YPL209C, strain IPL1, active compounds read low 1 | S. cerevisiae deletion strains, locus YPL256C, strain CLN2, active compounds read low 0.97 | S. cerevisiae deletion strains, locus YPR025C, strain CCL1, active compounds read low 1 | S. cerevisiae deletion strains, locus YPR106W, strain ISR1, active compounds read low 0.998 | S. cerevisiae deletion strains, locus YPR111W, strain DBF20, active compounds read low 0.985 | S. cerevisiae deletion strains, strain NNK1, active compounds read low 1.01 | S. cerevisiae deletion strains, strain TSCII, active compounds read low 1.01
